Assay results published in PubChem BioAssay AID1259240 (Keith Lab, Institute of Cancer Science, University of …, 2017).
A number with no mark means an inactive call. Calls of active or inactive are those of the source. Cut-off read from the data, not from the text of the source: active = fold change mostly below about -2 (no sharp cut-off); inactive = mostly above about -1.8.

Assay: TERT promoter activity modulators, primary screen, cell-based, luciferase reporter, human (AID 1259240)
Details: A2780 TERT promoter luciferase reporter, 16 h; at 20 µM, fold versus average of vehicle-only wells

SMILES	fold change	outcome
CCN(CC)CCNc1nc2c(c(=O)[nH]c(=O)n2C)n1Cc1cccc(C)c1	-1.42	
O=C(Cn1c(=O)n(Cc2ccco2)c(=O)c2ccccc21)Nc1ccc(Cl)cc1Cl	-1.13	
O=C(CCCCn1c(=O)[nH]c2ccsc2c1=O)NCCc1c[nH]c2ccccc12	-2.16 (active)	
O=C(Nc1cccnc1)c1ccc2c(c1)C1C3CCC(C3)C1C(c1ccccc1)N2 (configuration not stated)	-1.08	
COc1cc2cc(=O)[nH]c(C)c2cc1OC	1.08	
COc1ccc(S(=O)(=O)n2nc(-c3ccc(OC)cc3OC)cc2N)cc1	1.19	
Cc1cc(C(F)(F)F)nc(Nc2nc3ccccc3o2)n1	-1.19	
O=C(NCCCN1CCCCC1)C1CCC(CNS(=O)(=O)c2cccc3nsnc23)CC1 (configuration not stated)	-1.15	
CCCc1nnc(NC(=O)Nc2ccccc2Cl)s1	-1.54	
Cc1nc(SCC(=O)c2ccccc2)c2c(=O)n(C)c(=O)n(C)c2n1	1.14	
O=C(Cc1ccc(NC2=NC3CS(=O)(=O)CC3S2)cc1)NCc1ccco1 (configuration not stated)	-1.32	
COc1ccc(Cl)cc1S(=O)(=O)n1ccnc1C(C)C	-4.76 (active)	
COc1ccc(Nc2nc(N)nc(CSc3nccn3C)n2)cc1	1.57	
O=C1c2ccccc2-c2onc3c(N4CCCC4)cc(NCCN4CCCC4)c1c23	-1.05	
O=C(Cn1c(=O)oc2cc(S(=O)(=O)NC3CCCC3)ccc21)NC1CCCCCCC1	1.01	
O=c1cc(CSc2nnnn2-c2ccccc2)nc2nc[nH]n12	-2.26 (active)	
O=C(CC1(O)C(=O)Nc2ccc(Br)cc21)c1cccs1 (configuration not stated)	-6.1 (active)	
CCN1/C(=C/C=C/c2sc3cc(NC(C)=O)ccc3[n+]2CC)Sc2cc(NC(C)=O)ccc21	-2.62 (active)	
COc1ccc(C2c3c(oc4ccc(F)cc4c3=O)C(=O)N2Cc2ccc3c(c2)OCO3)cc1 (configuration not stated)	-1.27	
CCOc1ccc(C2CC(=O)Nc3cc4c(cc32)OCO4)cc1Cl (configuration not stated)	-1.12	
NC(=O)C1CCN(c2nc3ccccn3c(=O)c2/C=C2/SC(=S)N(CC(=O)O)C2=O)CC1	-1.43	
CCOc1ccc(S(=O)(=O)n2c(C)nc3ccccc32)cc1	-1.6	
Cc1ccc2[nH]cc(S(=O)(=O)c3ccc(F)cc3)c(=O)c2c1	-1.06	

SMILES	fold change	outcome
CCOC(=O)CN1CC23C=CC(O2)C(C(=O)Nc2ccc(OCC)cc2)C3C1=O (configuration not stated)	1.29	
CCOC(=O)c1nn(-c2ccc(C)cc2)c(=O)c2c(NC(=O)c3ccc(C)c([N+](=O)[O-])c3)scc12	1.24	
CC1CCCN(S(=O)(=O)c2cccc(-c3cn4cccnc4n3)c2)C1 (configuration not stated)	-1.53	
COc1cc(-c2nc3cnccn3c2NC2CCCCC2)ccc1O		inactive
COc1ccc(NC(=O)CN2N=NC3C(=O)N(c4ccc(Cl)cc4)C(=O)C32)c(OC)c1 (configuration not stated)	-1.12	
CCCOc1ccc(Cc2nn3c(=O)/c(=C\c4cccc(OC(C)=O)c4)sc3nc2=O)cc1	-1.43	
COc1cc2c(=O)c(S(=O)(=O)c3ccccc3)cn(Cc3ccccc3F)c2cc1OC	1.06	
O=C(CSc1nc(-c2ccco2)cc(C(F)(F)F)n1)NCc1cccnc1	-1.4	
CC(CC(=O)Nc1nccs1)CC1=NS(=O)(=O)c2ccccc2N1 (configuration not stated)	-1.22	
Cc1cc(=O)oc2c1c(C)nn2-c1ccc(C(=O)O)cc1	-2.62 (active)	
C=CCOc1ccc(-c2nc3s/c(=C\c4cccc(OC(C)=O)c4)c(=O)n3n2)cc1	1.2	
CC1CCCC(C)N1C(=O)CN1C(=O)COc2ccc(S(=O)(=O)N3CCCCCC3)cc21 (configuration not stated)	-1.25	
CCOP(=O)(OCC)C(Nc1ccccc1)c1ccco1 (configuration not stated)	1.02	
Cc1c(NC(=O)c2cc(CC(C)C)on2)c(=O)n(-c2ccccc2)n1C	-1.7	
CCOc1ccc2c(c1)CN(Cc1ccc(Cl)cc1)CO2	-1.71	
COc1ccc(Nc2ncc(F)c(N3CCOCC3)n2)cc1	-3.37 (active)	
COc1ccc(OC)c(S(=O)(=O)c2cc3cccc(OC)c3oc2=O)c1	-1.07	
CC(C)C(NS(=O)(=O)c1ccc2c(c1)oc(=O)n2C)C(=O)Nc1ccc(F)c(F)c1 (configuration not stated)	-1.83	
CC(C)C(NS(=O)(=O)c1cccc2nsnc12)C(=O)N1CCCCC1 (configuration not stated)	1.43	
CCOC(=O)c1sc2nccc3c2c1N=CN3c1ccccc1	-1.96	
O=C(CN1C(=O)COc2ccc(S(=O)(=O)N3CCOCC3)cc21)N1CCC2(CC1)OCCO2	1.48	
CCCc1nnc2n1Nc1nc3ccccc3nc1S2	1.62	
COc1ccc(NC(=O)c2cnccn2)cc1F	-1.32	

SMILES	fold change	outcome
O=C1C2ON(c3ccccc3)C(c3ccncc3)C2C(=O)N1c1ccc(N2CCOCC2)cc1 (configuration not stated)	-1.7	
COc1ccc(Nc2c(-c3ccc(C)o3)nc3ncccn23)cc1OC	-1.44	
Cc1cc(C)cc(-c2nc(-c3cccnc3)no2)c1	-2.32 (active)	
Cc1noc(C(=O)NCC(C)C)c1Cl	-1.74	
COc1ccc2c(c1)/C(=c1/sc3n(c1=O)CN(c1ccc(C)c(Cl)c1)CN=3)C(=O)N2	-1.71	
CCC(Sc1nnc(-c2c[nH]c3ccccc23)n1CCOC)C(=O)OC (configuration not stated)		inactive
COC(=O)c1ccc(C2NC(=O)c3n[nH]c(C)c32)cc1 (configuration not stated)	-1.08	
Cn1c2ccccc2c2cnn(CC(=O)N3CCN(c4ccccn4)CC3)c(=O)c21	-1.1	
Cn1c(=O)oc2cc(S(=O)(=O)N3CCC(C(=O)Nc4nccs4)CC3)ccc21	1.31	
CN(CC(=O)NCc1cccs1)S(=O)(=O)c1ccc2c(c1)n(C)c(=O)c(=O)n2C	1.51	
Cc1cc(NC(=O)CSCc2nc(-c3cccc(Cl)c3)oc2C)no1	1.06	
COc1ccc(C2c3c(n[nH]c3C)C(=O)N2c2ccc(Br)cc2)c(OC)c1 (configuration not stated)	-1.34	
CCOC(=O)CNc1c(N(C)C2CCCCC2)c(=O)c1=O	-1.1	
CCOC(=O)CCCSc1nc2sc(C)c(C)c2c(=O)[nH]1	-3.49 (active)	
CCCn1c(NCc2cccs2)nc2ccccc21	1.22	
Cc1ccc2c(C)nc(NC3=NCN(CC4CCCO4)CN3)nc2c1 (configuration not stated)	-1.73	
CN1CCN(C(=O)C2CCN(c3ccc(N4CCOCC4)nn3)CC2)CC1	-1.4	
CCOC(=O)c1oc2ccc(S(=O)(=O)n3nc(-c4ccc(OC)cc4OC)cc3N)cc2c1C	-1.57	
CCN1CCN(C(=O)CSc2nc(-c3ccco3)cc(C(F)(F)F)n2)CC1	-1.46	
Cc1ccccc1-c1nc(CSCC(=O)O)c(C)o1	-1.01	
Cn1c(=O)c2c(SCC(=O)Nc3ccc(F)cc3)nc(-c3ccco3)nc2n(C)c1=O	1.12	
Cc1cccc(CNc2nc(N)n(-c3ccccc3)n2)c1	1.27	
CCOc1ccc(OCC)c(NC(=O)C2CCCN(S(=O)(=O)c3cnc[nH]3)C2)c1 (configuration not stated)	1.05	

SMILES	fold change	outcome
Cn1c(=O)c(=O)n(C)c2cc(S(=O)(=O)N3CCCC3C(=O)NC3CCCCC3)ccc21 (configuration not stated)	1.05	
COc1ccccc1Nc1nc(N)nc(CSc2ncccn2)n1	-1.15	
COc1ccc(Nc2c(-c3ccc(N4CCOCC4)cc3)nc3ncccn23)cc1OC	-1.26	
COC(=O)CN1C(=O)C(O)(CC(=O)c2ccc(Br)cc2)c2ccccc21 (configuration not stated)	-1.49	
Cc1nc2cc(-c3ccccc3)nn2c(C)c1CCC(=O)NC(C)CCc1ccco1 (configuration not stated)	-2.05 (active)	
CCOc1ccc2c(c1)CN(c1ccc(Cl)cc1)CO2	-1.19	
CC(=O)C(Sc1nc(C)nc2c1c(=O)n(C)c(=O)n2C)C(C)=O	1.87	
CC(=O)NC1=NN(C(C)=O)C2(S1)C(=O)N(C)c1ccccc12 (configuration not stated)	-1.23	
CN(C)CCCN1C(=O)CSC1c1ccccc1 (configuration not stated)	-1.42	
CCOC(=O)C1CCCN(c2c(N3CCC(C(N)=O)CC3)c(=O)c2=O)C1 (configuration not stated)	-1.23	
COc1ccc2cc3c(N)nn(C(=O)CSc4ccncc4)c3nc2c1	-1.05	
CCOC(=O)C1CCCN(c2c(N3CCOCC3)c(=O)c2=O)C1 (configuration not stated)	-1.15	
COC(=O)c1cc(NS(=O)(=O)c2cccc3cccnc23)cc(C(=O)OC)c1	-1.91	
CCOC(=O)C1CCCN(c2c(NCCCN3CCN(C)CC3)c(=O)c2=O)C1 (configuration not stated)	-1.03	
O=C(Cn1ncc2c3ccccc3n(Cc3cccc(Cl)c3)c2c1=O)NCc1cccnc1	-1.25	
CC(C)Oc1ccc(-c2cc(C(F)(F)F)n3ncc(C#N)c3n2)cc1	-2.17 (active)	
O=C(CSc1nc(-c2ccco2)cc(C(F)(F)F)n1)N1CCc2ccccc21	-1.91	
NC(=O)C1CCN(C(=O)N2c3ccccc3Sc3ccccc32)CC1	-2.9 (active)	
C=CCn1c(=N)n(CC(=O)C(C)(C)C)c2ccccc21	-1.1	
Cc1csc(NC(=O)C2=CCN(S(=O)(=O)c3ccccc3)CC2)n1	1.13	
CN1CCN(CCNC(=O)Cn2ncc3c4ccccc4n(C)c3c2=O)CC1	-1.16	
CCOC(=O)C1CCCN(c2c(NC3CCN(C(=O)OCC)CC3)c(=O)c2=O)C1 (configuration not stated)	1.19	
CSCCC(C(=O)O)N1C(=O)/C(=C/c2cccnc2)SC1=S (configuration not stated)	-1.77	
